# Measured values published in PubChem BioAssay (Tox21).
# Values joined by “and” are separate entries in the source; they are usually repeats but may differ in a detail not shown here. Equal entries are not always repeated. Inconclusive results are not listed. Entries that show only a call come without a potency. Active and inactive are the calls of the source. Calls follow the shape of the dose curve; as a rule, active = well fitted cell-killing curve with a large enough effect in the repeat runs; inconclusive = weak or mixed curves, or effect the other way; inactive = flat fitted curve, though single readings scatter.
# Assay: Human pregnane X receptor (PXR) small molecule agonists, qHTS cell viability counter screen (AID 1346977); also: nearly all actives have a fitted effect of over 50% in size
# Conditions: PXR-Luc HepG2 viability, CellTiter-Fluor, 24 h; series mostly up to 92.4 µM
# From the text: U.S. Tox21 Program National Center for Advancing Translational Sciences [NCATS] NIH Chemical Genomics Center [NCGC] U.S. Environmental Protection Agency [EPA] National Institutes of Environmental Health Sciences [NIEHS] National Toxicology Program [NTP] U.S. Food and Drug Administration [FDA] Tox21 Assay Overview: The human pregnane X receptor (hPXR) regulates the expression of several drug metabolizing enzymes and induction of these proteins is a major mechanism for developing drug resistance in cancer. One such key enzyme catalyzing the drug metabolism is cytochrome P450 3A4 (CYP3A4). Changes in CYP3A4 expression affect drug metabolism, thereby reducing the therapeutic efficacy and altering toxicological response to a drug and which finally causes adverse drug interaction. To screen Tox21 libraries for compounds that activate hPXR-mediated CYP3A4 gene expression, PXR-Luc HepG2 cells were used. Also cytotoxicity of the compounds was tested in parallel by measuring the cell viability using CellTiter-Fluor assay system in the same wells.
# Tox21 Assay Protocol Summary: PXR-Luc HepG2 cells were dispensed at 2,000 per well in 5uL of assay medium containing 5% charcoal-stripped FBS into white solid bottom 1536-well plates (Corning Life Sciences, Corning, NY) using a Multidrop Combi (Thermo Scientific, Waltham, MA) dispenser. The assay plates were incubated at 37 C and 5% CO2 for 5hr, and then 23nL of compounds dissolved in DMSO and positive control were transferred using a Pintool station (Wako, San Diego, CA). The assay plates were incubated at 37C and 5% CO2 for 24hr. For cytotoxicity read, after 23hr incubation at 37C, 1uL CellTiter-Fluor reagent (Promega Corporation, Madison, WI) was added to each well of the assay plates using Flying Reagent Dispenser (FRD, Aurora Discovery, San Diego, CA). After 1hr incubation at 37C and 5% CO2, the fluorescence signal was quantified using a ViewLux plate reader (PerkinElmer, Shelton, CT).
# Potency is read from the fitted curve at half-maximal effect.
row,SMILES,Potency
1,COP(N)(=S)OC,inactive
2,O=C(O)COc1nc(Cl)c(Cl)cc1Cl,inactive
3,Cc1ccc(CCl)cc1,inactive
4,ClCCN1CCOCC1,inactive
5,CN(CCCC(O)c1cccnc1)N=O (stereo not given),inactive
6,O=c1ssc(Cl)c1Cl,inactive
7,CCOP(=O)(NC(C)C)Oc1ccc(SC)c(C)c1 (stereo not given),inactive
8,C=CCOC(N)=O,inactive
9,CCC(C)(C)C(=O)OC1=C(c2ccc(Cl)cc2Cl)C(=O)OC12CCCCC2,inactive
10,O=c1[nH]c2ccccc2n1C1CCN(CCCC(c2ccc(F)cc2)c2ccc(F)cc2)CC1,21.7 µM (active) and 26.6 µM (active)
11,NNC(=O)c1ccccc1,inactive
12,CCC(C)c1cc(C(C)(C)C)cc(-n2nc3ccccc3n2)c1O (stereo not given),inactive
13,COP(=O)(OC)SCn1c(=O)oc2cc(Cl)cnc21,30.6 µM (active)
14,CCCCN(CCCC)C(=S)[S-].CCCCN(CCCC)C(=S)[S-].[Zn+2],13.7 µM (active)
15,Fc1cccc(Cl)c1CCl,inactive
16,COC(=O)N(C(=O)N1CO[C@@]2(C(=O)OC)Cc3cc(Cl)ccc3C2=N1)c1ccc(OC(F)(F)F)cc1,inactive
17,CC(=O)C(Cl)(Cl)Cl,8.34 µM (active)
18,Clc1ccc(Oc2ccccc2)cc1,inactive
19,Oc1ccc2ccc3cccc4ccc1c2c34,inactive
20,S=C=Nc1cccc2ccccc12,53.9 µM (active)

row,SMILES,Potency
1,Oc1ccc(I)cc1,inactive
2,FC(F)(F)c1cccc(C2=CCN(CCc3ccc4ccccc4c3)CC2)c1,inactive
3,CC(=O)[O-].CC(=O)[O-].O.O.[Cd+2],8.51 µM (active)
4,CC(C)CBr,inactive
5,CCCN(CCC)c1c([N+](=O)[O-])cc(S(N)(=O)=O)cc1[N+](=O)[O-],50.1 µM (active)
6,O=c1[nH]c2ccccc2n1CCCN1CCC(n2c(=O)[nH]c3cc(Cl)ccc32)CC1,26.6 µM (active)
7,C[C@H]1CC[C@@H]2[C@@H](C)[C@H]3[C@H](C[C@H]4[C@@H]5CC=C6CC(O[C@@H]7O[C@H](CO)[C@H](O)[C@H](O[C@@H]8O[C@H](CO)[C@@H](O)[C@H](O)[C@H]8O)[C@H]7O[C@H]7O[C@@H](C)[C@H](O)[C@@H](O)[C@H]7O)CC[C@]6(C)[C@H]5CC[C@]34C)N2C1 (stereo not given in full),11.2 µM (active)
8,Clc1ccc(-c2ccc(Cl)c(Cl)c2Cl)c(Cl)c1Cl,inactive
9,CCN(CC)C(=S)[S-].CCN(CC)C(=S)[S-].[Zn+2],1.71 µM (active)
10,N#Cc1ccccc1Cl,inactive
11,Clc1ccc(COC(Cn2ccnc2)c2ccc(Cl)cc2Cl)cc1 (stereo not given),45.3 µM (active) and 48.4 µM (active) and 26.6 µM (active)
12,CC(O)C#N (stereo not given),inactive
13,CCOP(=S)(OCC)SCS(=O)(=O)C(C)(C)C,inactive
14,CC(=[OH+])/C=C(/C)[O-].CC(=[OH+])/C=C(\C)[O-].CC(=[OH+])/C=C(\C)[O-].[Al],inactive
15,SCc1ccco1,inactive
16,c1ccc(Nc2ccc3ccccc3c2)cc1,inactive
17,CC(C)(C)OO,inactive
18,CCCCCCCCCCBr,inactive
19,Oc1cc(Cl)c(Cl)c(Cl)c1,51.7 µM (active)
20,Clc1ccc(C(c2ccccc2Cl)C(Cl)(Cl)Cl)cc1 (stereo not given),inactive
